Most compounds without a hit are left out; they make up all but 4.6% or so of the library.
D1 potentiator = Potentiators of Human D1 Dopamine Receptor: qHTS; potentiation, % at 10 µM; HEK293 TREx D1 cells, calcium flux, dopamine EC20 potentiation; 0.036% of 360,000 active; D(1A) dopamine receptor (Homo sapiens), P21728; in the data active = potentiation above about 30%
D1 ag = Allosteric Agonists of the Human D1 Dopamine Receptor: qHTS. D(1A) dopamine receptor (Homo sapiens), P21728. HEK293 T-REx D1 cells, calcium flux, agonist mode. activation, % at 2 µM. 1% of 360,000 active. AID 504660, 2011
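Tetracycline-induced HEK293 TREx D1 cells, force-coupled to calcium signalling, were dye-loaded with a no-wash calcium kit. Compound was pin-added after a 10 s baseline. Fluorescence was read kinetically at 1 cycle/s for 180 s, with calcium rises flagged as agonism.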
TRHR agonist = qHTS for Small Molecule Agonists and Allosteric Enhancers of Human TRH Receptor: Primary Screen for Agonists; TRHR cells, calcium flux fluo-8, FDSS agonist mode; activation, % at 2 µM; 0.18% of 360,000 active; AID 493084, 2011
Target sequence (P34981 whole entry, looked up): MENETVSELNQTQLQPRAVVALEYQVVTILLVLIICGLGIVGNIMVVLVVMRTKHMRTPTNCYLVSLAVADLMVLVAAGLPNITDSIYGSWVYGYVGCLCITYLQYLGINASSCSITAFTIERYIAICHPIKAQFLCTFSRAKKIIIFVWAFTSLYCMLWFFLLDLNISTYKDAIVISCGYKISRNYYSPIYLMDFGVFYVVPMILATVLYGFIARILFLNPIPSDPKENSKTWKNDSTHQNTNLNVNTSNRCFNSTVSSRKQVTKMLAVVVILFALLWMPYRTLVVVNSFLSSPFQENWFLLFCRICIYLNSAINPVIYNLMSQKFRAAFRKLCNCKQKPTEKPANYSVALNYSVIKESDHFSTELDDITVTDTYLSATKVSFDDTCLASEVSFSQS
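Read-out: compound-evoked intracellular calcium rise in TRHR cells, fluo-8 dye, kinetic FDSS fluorescence at 1 s/cycle following a 10-cycle baseline. Cells cultured overnight before dye loading (30 min–1.5 h, RT).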
TRHR enhancer = qHTS for Small Molecule Agonists and Allosteric Enhancers of Human TRH Receptor: Primary Screen for Enhancers; AID 493056, 2011; TRHR cells, fluo-8 calcium fluorescence, EC20 TRH enhancement; Thyrotropin-releasing hormone receptor (Homo sapiens), P34981; enhancement, % at 2 µM; 0.66% of 360,000 active; in the data active = enhancement above about 30%
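TRHR-expressing cells loaded with fluo-8 calcium dye were read kinetically (ex 480/em 530) during compound addition, then stimulated with an EC20 of TRH (10 nM final). Enhancement of the Gq-mediated intracellular calcium response was scored.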
D1 antag = Antagonist of Human D 1 Dopamine Receptor: qHTS. D(1A) dopamine receptor (Homo sapiens), P21728. HEK293 TREx D1 cells, calcium flux, dopamine EC80; stronger effect = lower value. activity change, negative = inhibition, % at 10 µM. 3.2% of 360,000 active. AID 504652, 2011; in the data active = activity change below about -30%
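Using tetracycline-induced force-coupled D1 Hek293 cells and a calcium dye, signals were followed for 180 s after compound, then for 180 s after EC80 dopamine, to detect inhibitors.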
A number is an active result; - = inactive; . = no result shown; ! = a repeat was not active. Cut-off read from the data, not from the text of the source, unless noted: active = activation above about 30%; inactive = the rest.

SMILES	D1 potentiator	D1 ag	TRHR agonist	TRHR enhancer	D1 antag
CCOc1ccc(-c2cc(CCCC(=O)NCCc3ccc(Cl)cc3)no2)cc1	-	-	-	-	-
Cc1ccc(C(=O)NCc2ccccc2CN2CCCC2)cc1S(=O)(=O)N1CCOCC1	-	-	-	-	-
COc1cc(/C=C2\SC(=S)N(NC(=O)c3cccc(O)c3)C2=O)ccc1O	-	110	75	-	-
COc1ccc(NC(=O)Cn2nnc(C(=O)NCCc3ccccc3)c2N)cc1	-	-	-	-	-
Cc1nn(C(C)C(=O)Nc2ccccc2C(F)(F)F)c(=O)c2c1sc1ccccc12 (stereo not drawn)	-	-	-	-	-47.2
Cc1cc(NC(=O)CSc2nnc(NC(=O)C3CC(=O)N(c4ccccc4)C3)s2)no1 (stereo not drawn)	-	-	-	-	-46
CC(Sc1ncnc2ccccc12)C(=O)Nc1ccc2c(c1)OCO2 (stereo not drawn)	-	-	-	-	-33
CCN1CCc2c(sc(NC(=O)c3ccc(S(=O)(=O)N4CCCC4)cc3)c2C(=O)NC)C1	-	-	-	-	-
CCOc1ccccc1CNC(=O)c1cnc2sc(N(CC)CC)nn2c1=O	-	-	-	-	-
CCc1ccc(Nc2n[n+](-c3ccccc3)c(-c3c(Cl)cccc3Cl)s2)cc1	-	92.5	-	-	-69.1
CCSc1ncc(Cl)c(C(=O)Nc2ccc(S(=O)(=O)N3CCC(C)CC3)cc2)n1	-	-	-	-	-
COc1ccc(Cn2c(=O)c3oc4ccccc4c3n(Cc3cccc(C(F)(F)F)c3)c2=O)cc1	-	-	-	-	-
N#Cc1ccc2c(c1)C[C@]1(c3ccsc3)Oc3c(c(=O)oc4ccccc34)C2O1	-	-	-	-	-
Cn1c(SCc2cccc3ccccc23)nnc1-c1ccco1	-	-	-	-	-
CCN(CC)S(=O)(=O)c1ccc(C(=O)N2CC(=O)Nc3ccc(F)cc3C2c2ccccc2)cc1 (stereo not drawn)	-	-	-	-	-
CCc1ccccc1NC(=O)c1sc(-n2nc(C)c(Cc3ccccc3)c2C)nc1C	-	-	-	-	-
Cc1ccccc1C(c1c(C)n(C)n(-c2ccccc2)c1=O)c1c(C)n(C)n(-c2ccccc2)c1=O	-	-	-	-	-
O=c1/c(=C\c2ccc(O)cc2)sc2n1C(c1ccccc1)C(c1ccccc1)=NN=2 (stereo not drawn)	-	33	-	-	-51
CCCCCCSc1ccc(-c2nc3ccc(C)cn3c2NCc2ccccc2)cc1	-	-	-	-	-36
O=C(c1ccc2c(c1)N(Cc1ccc(Cl)cc1)C(=O)c1ccccc1S2=O)N1CCN(c2ccccc2F)CC1 (stereo not drawn)	-	-	-	-	-
COc1ccc(NC(=O)c2c(NC(=O)C(F)(F)F)sc3c2CCCCC3)cc1	-	59	-	-	-36
CC(C)C1(CCNC(=O)c2cccs2)CCOC(C)(C)C1 (stereo not drawn)	-	-	-	-	-
Cc1cnc(C(=O)OCC(=O)Nc2ccc(C)c(S(=O)(=O)N3CCCCCC3)c2)cn1	-	-	-	33.0	-
Cc1c(Cl)cccc1NS(=O)(=O)c1ccc(-c2cnc(C3CC3)o2)cc1	-	-	-	-	-
Cc1nnsc1-c1onc(C)c1C(=O)Nc1cc(Cl)cc(Cl)c1	-	-	-	-	-34.5
SMILES	D1 potentiator	D1 ag	TRHR agonist	TRHR enhancer	D1 antag
Cc1ccnc(NC(=O)COC(=O)C23CC4CC(CC(C4)C2)C3)n1	-	-	-	-	-
Cc1cc(=O)oc2cc(NS(=O)(=O)c3ccccc3)ccc12	-	-	-	-	-95
CC(C)(C)NC(=O)CSC(=Nc1cccc(F)c1)NC#N	-	-	-	-	-40
CC(=O)NC1=NN(C(C)=O)C(C)(c2cccnc2)S1 (stereo not drawn)	-	-	-	-	-46
Cc1ccc(C)c(OCCCn2c(-c3ccc(Cl)cc3)nc3ccccc3c2=O)c1	-	-	-	-	-
CCc1ccc(CNC(=O)CCc2c(C)nn(-c3ccc(N4CCCC4)nn3)c2C)cc1	-	-	-	-	-
CCN(CC)c1ccc2cc(C=O)c(=O)oc2c1	-	186.8	116.2	-	-
COC(=O)c1nc(NC2=NCCCCC2)n[nH]1	-	-	-	-	-36.4

High-throughput results (PubChem)
